Assay [1] relates to Human papillomavirus type 1a protein E7 (residues 44-93). The assay can be described thus: small molecules binding HPV E7 44-93 – biochemical, small-molecule microarray, residues 44-93, 635 nm fluorescence, primary screen (AID 1108).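 Note: E7 fragment applied at 1 µg/mL in TBST for 1 h at 4 C; score combines spot fluorescence with its signal to noise ratio.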 Particulars: fluorescence 635 nm, higher = more signal.
Assay [2] in a line: hepatitis C replication reporter changes, two-sided – Huh7 cells, luciferase reporter, HCV replication inhibitor project, primary screen (AID 1109).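 Note: huh7 hepatoma cells harbouring a luciferase neomycin HCV replicon reporter; luciferase luminescence as measure of HCV replicon replication; test concentration not given here.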 Particulars: Huh7 HCV replicon luciferase reporter, 48 h; higher = more signal.
The target of assay [3] is Left-right determination factor 2 (Homo sapiens) (UniProt O00292). The assay can be described thus: small molecules binding LEFTY2 protein – biochemical, small-molecule microarray, 635 nm fluorescence scan, primary screen (AID 1110). Particulars: higher = more signal.
Sequence of Left-right determination factor 2 (Homo sapiens) (O00292 whole entry, looked up): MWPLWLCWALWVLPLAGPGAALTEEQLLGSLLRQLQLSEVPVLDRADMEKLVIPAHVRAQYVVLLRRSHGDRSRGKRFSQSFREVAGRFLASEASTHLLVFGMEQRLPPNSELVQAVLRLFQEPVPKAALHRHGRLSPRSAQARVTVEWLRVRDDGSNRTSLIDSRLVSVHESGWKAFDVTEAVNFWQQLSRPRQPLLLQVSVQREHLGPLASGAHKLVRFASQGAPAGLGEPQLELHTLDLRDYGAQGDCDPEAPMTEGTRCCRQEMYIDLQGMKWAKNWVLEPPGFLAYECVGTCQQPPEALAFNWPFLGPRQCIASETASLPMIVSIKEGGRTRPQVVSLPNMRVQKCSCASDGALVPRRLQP
Assay [4] has as its target Calmodulin-1 (Homo sapiens) (UniProt P0DP23). The assay can be described thus: small molecules binding calmodulin-1 with EGTA – biochemical, small-molecule microarray, Cy5-labelled CALM1, profiling panel (AID 1111).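 Note: labelled calmodulin applied in Tris saline Tween buffer holding calcium plus EGTA and DTT.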 Particulars: Cy5-CALM1 binding fluorescence, higher = more signal.
For assay [5] the target is unchanged. The experiment in a line: small molecules binding Ca-loaded calmodulin-1 – biochemical, small-molecule microarray, Cy5-labelled CALM1, plus calcium, artefact control for SMM control-protein annotation, profiling panel (AID 1112).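 Note: score merges spot fluorescence with signal to noise from triplicate slides.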 The settings on record: Cy5-CALM1 binding fluorescence, higher = more signal.
A short description of assay [6]: probe aWnt5a binding to arrayed compounds – biochemical, biotinylated probe, 635/667 nm fluorescence, primary screen (AID 1113).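 Note: score merges 667 nm fluorescence intensity with signal-to-noise per printed feature.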 The settings on record: small-molecule microarray, higher = more signal.
Assay [7] is described as follows: probe aShh binding to arrayed compounds – biochemical, biotinylated probe, 635/667 nm fluorescence, primary screen (AID 1114).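 Note: probe is biotin-labelled aShh protein from a stem cell growth factor screen; measures binding of labelled protein to compounds printed on the slide; score merges feature fluorescence at 667 nm with signal-to-noise.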 Particulars: small-molecule microarray, higher = more signal.
Assay [8] is described as follows: probe aNog binding to arrayed compounds – biochemical, biotinylated probe, 635/667 nm fluorescence, primary screen (AID 1115).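 Note: probe is biotinylated aNog protein used at 0.15 µg/mL for 1 h at 4 C; z-score combines 667 nm fluorescence of each spot with its signal to noise.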 The settings on record: small-molecule microarray, higher = more signal.
In assay [9] the target is Torsin-1A-interacting protein 1 (Homo sapiens) (UniProt Q5JTV8). The assay can be described thus: compound microarray binding of lysate hLAP1 – cell lysate, small-molecule microarray, COS7 lysate, 635/667 nm fluorescence, primary screen (AID 1116). The settings on record: 635 nm fluorescence, higher = more signal.
Sequence of Torsin-1A-interacting protein 1 (Homo sapiens) (Q5JTV8 whole entry, looked up): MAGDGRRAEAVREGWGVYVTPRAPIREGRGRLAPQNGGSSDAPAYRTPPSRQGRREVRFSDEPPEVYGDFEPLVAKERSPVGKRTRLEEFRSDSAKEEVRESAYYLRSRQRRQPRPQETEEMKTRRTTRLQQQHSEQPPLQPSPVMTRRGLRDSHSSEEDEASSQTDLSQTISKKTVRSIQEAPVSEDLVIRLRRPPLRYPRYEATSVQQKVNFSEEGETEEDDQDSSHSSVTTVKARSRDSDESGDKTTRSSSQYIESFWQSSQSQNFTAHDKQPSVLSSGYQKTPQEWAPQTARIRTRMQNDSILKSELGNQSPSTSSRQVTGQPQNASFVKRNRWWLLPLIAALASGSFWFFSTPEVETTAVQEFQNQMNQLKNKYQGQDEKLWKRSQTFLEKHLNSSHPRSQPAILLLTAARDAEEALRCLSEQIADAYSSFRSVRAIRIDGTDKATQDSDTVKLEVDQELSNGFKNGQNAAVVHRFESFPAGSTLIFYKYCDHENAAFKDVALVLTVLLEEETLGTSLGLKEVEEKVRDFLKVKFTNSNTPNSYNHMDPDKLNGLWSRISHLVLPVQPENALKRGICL
Assay [10] has as its target Alpha-bungarotoxin (Bungarus multicinctus) (UniProt P60615). The assay can be described thus: compounds binding labelled alpha-BTX control protein – biochemical, small-molecule microarray, Alexa647 label, 635/667 nm fluorescence, artefact control for SMM control protein annotation, profiling panel (AID 1117). The settings on record: alpha-BTX-A647 binding fluorescence, higher = more signal.

A further assay deals with Albumin (Bos taurus) (UniProt P02769). The assay can be described thus: compounds binding labelled BSA control protein – biochemical, small-molecule microarray, Alexa647 label, 635/667 nm fluorescence, artefact control for SMM control protein annotation, profiling panel (AID 1118).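 Note: score merges 667 nm emission intensity and signal-to-noise per printed compound spot.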 The settings on record: BSA-A647 binding, fluorescence 635 nm, higher = more signal.
Sequence of Albumin (Bos taurus) (P02769 whole entry, looked up): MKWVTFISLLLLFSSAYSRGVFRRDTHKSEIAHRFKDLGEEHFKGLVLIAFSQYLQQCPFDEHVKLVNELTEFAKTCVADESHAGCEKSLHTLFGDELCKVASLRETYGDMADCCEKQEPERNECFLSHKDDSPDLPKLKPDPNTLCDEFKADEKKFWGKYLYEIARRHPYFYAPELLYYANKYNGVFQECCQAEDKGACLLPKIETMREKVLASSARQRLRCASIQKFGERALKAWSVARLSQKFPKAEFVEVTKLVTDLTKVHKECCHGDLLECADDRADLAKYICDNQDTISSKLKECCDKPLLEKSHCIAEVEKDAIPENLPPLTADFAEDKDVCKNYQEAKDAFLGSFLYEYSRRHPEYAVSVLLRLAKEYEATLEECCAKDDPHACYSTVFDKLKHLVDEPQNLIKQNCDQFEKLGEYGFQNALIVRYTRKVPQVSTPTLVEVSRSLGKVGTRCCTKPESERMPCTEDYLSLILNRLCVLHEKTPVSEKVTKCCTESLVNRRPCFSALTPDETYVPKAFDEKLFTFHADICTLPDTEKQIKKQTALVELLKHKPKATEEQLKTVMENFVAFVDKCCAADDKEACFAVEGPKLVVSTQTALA
Assay [11] can be described thus: probe aXIP binding to arrayed compounds – biochemical, NeuroSMM set, 635/667 nm fluorescence, primary screen (AID 1119).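 Note: probe is the protein aXip251-270 applied at 1 µg/mL to compound-printed slides; binding of probe to printed compounds measured as 667 nm fluorescence plus signal to noise.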 Particulars: small-molecule microarray, higher = more signal, called active from +8 up or from −8 down.
Assay [12] is described as follows: probe aNOTCH3 binding on compound microarray – biochemical, small-molecule microarray, 635/667 nm fluorescence, primary screen (AID 1120).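 Note: probe is a biotin-tagged antibody raised against NOTCH3 rather than NOTCH3 protein; score merges spot fluorescence near 667 nm with spot signal to noise.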 Particulars: higher = more signal.
Assay [13] in a line: probe aNOTCH2 binding on compound microarray – biochemical, small-molecule microarray, 635/667 nm fluorescence, primary screen (AID 1121).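 Note: score merges feature fluorescence read at 667 nm with its signal to noise.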 Particulars: higher = more signal.
For assay [14], the target named is Carbonic anhydrase 2 (Homo sapiens) (UniProt P00918). The experiment in a line: compounds binding carbonic anhydrase 2 – biochemical, small-molecule microarray, Alexa647-labelled CAII, profiling panel (AID 1122). Particulars: CAII-A647 binding fluorescence, higher = more signal.
A short description of assay [15]: COS7 lysate on small-molecule microarray, probe aHis, 635 nm (AID 1123).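 Note: z-score combines 667nm fluorescence intensity with signal-to-noise per printed compound spot.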 The settings on record: COS7 cell lysate, fluorescence, higher = more signal.
Assay [16] can be described thus: probe aLAP1 signal on lysate-treated microarray – cell lysate, small-molecule microarray, COS7 lysate, primary screen (AID 1124).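 Note: lysate comes from COS7 cells expressing LAP1 and is applied at 0.3 µg/mL; score merges spot fluorescence near 667 nm with signal-to-noise over triplicate slides.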 Particulars: probe aLAP1, fluorescence, higher = more signal.
The subject of another assay is Sam68 (KHDRBS1). The assay can be described thus: compounds binding KHDRBS1 protein – biochemical, small-molecule microarray, 635 nm fluorescence, primary screen (AID 1125).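 Note: score merges 667 nm channel intensity with signal to noise over triplicate slides.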 The settings on record: higher = more signal.
The test system of assay [17] is Chordin-like protein 2 (CHRDL2). The experiment in a line: compounds binding chordin-like 2 – biochemical, small-molecule microarray, 635 nm fluorescence, primary screen (AID 1126).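 Note: printed compound slides probed with Chrdl2 protein at 4 µg/mL for 1 h at 4 C; score merges 667 nm emission intensity with signal to noise over three replicate slides.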 Particulars: fluorescence 635 nm, higher = more signal.
In assay [18] the target is Concanavalin-A (Canavalia ensiformis) (UniProt P02866). The experiment in a line: compounds binding concanavalin A lectin – biochemical, small-molecule microarray, Alexa647 label, 635 nm, artefact control for SMM control protein annotation, primary screen (AID 1127).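 Note: z combines 667 nm emission intensity with signal-to-noise across three replicate slides.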 Particulars: ConA-A647 binding fluorescence, higher = more signal.
Sequence of Concanavalin-A (Canavalia ensiformis) (P02866 whole entry, looked up): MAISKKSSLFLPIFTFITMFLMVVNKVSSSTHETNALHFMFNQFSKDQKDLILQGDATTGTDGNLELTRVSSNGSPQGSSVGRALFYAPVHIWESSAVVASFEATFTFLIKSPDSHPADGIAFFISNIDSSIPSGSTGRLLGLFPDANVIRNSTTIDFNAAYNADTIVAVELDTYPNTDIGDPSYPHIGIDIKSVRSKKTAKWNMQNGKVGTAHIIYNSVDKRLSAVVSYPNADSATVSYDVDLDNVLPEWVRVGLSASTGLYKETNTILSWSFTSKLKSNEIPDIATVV

Molecules are shown by their SMILES. Calls of active or inactive are those of the source.

Sequence of Alpha-bungarotoxin (Bungarus multicinctus) (P60615 whole entry, looked up): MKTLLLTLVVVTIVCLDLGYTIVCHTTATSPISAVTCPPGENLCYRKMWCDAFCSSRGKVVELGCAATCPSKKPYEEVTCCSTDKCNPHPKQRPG

`CCCCCCc1nc(-c2ccc(OC)nc2)cc2c1[Si](C(C)C)(C(C)C)OC2`: the composite z-score is -0.611 in assay [1]; -0.147 in [3]; -0.464 in assay [4]; 0.0559 in assay [5]; -0.0643 in assay [6]; -0.262 in [7]. For the same compound, the composite z-score in [8] is -0.0965; in assay [9] it was -0.346; in [10] it was 0.502; with Albumin (Bos taurus) it was -0.361; in assay [12], -0.0858; in assay [13] it was -0.104. Further, the composite z-score in assay [14] was 0.445; in assay [15] it was -0.689; in assay [16] it was -0.293; in the assay on Sam68 (KHDRBS1), -0.299; in assay [17], -0.0659; in assay [18] it was 0.502. Besides, the z-score in assay [2] turned out to be 1.09. The composite Z-score in assay [11] is 0.582 (inactive).

Regarding `O=C1C2C=CC(C(O)C(c3ccccc3)c3ccccc3)N(Nc3ccccc3)C2C(=O)N1c1ccccc1` (stereo not given), the composite z-score in assay [1] was 1.44; in assay [3], 0.438; in [4] it was 0.809; in [5] it was 0.173; in assay [6], -0.0051; in assay [7] it was 0.0068. Moreover, the composite z-score in [8] was 0.162; in [9] it was 0.429; in assay [10], 1.1; in the assay with Albumin (Bos taurus), 0.876; in assay [12], 0.278; in assay [13] it was -0.0633. The composite z-score is 0.619 in [14]; 2.17 in [15]; 0.0595 in assay [16]; 1.3 with Sam68 (KHDRBS1); -0.236 in assay [17]; 0.942 in assay [18]. Moreover, the z-score in assay [2] was -0.267. For the same compound, in assay [11], the composite Z-score is 0.312 (inactive).

On to `[N-]=[N+]=NCc1ccccc1[C@H]1OC(c2ccc(OCCCO)cc2)=N[C@@]1(Cc1ccccc1)C(=O)N1CCOCC1`, for which the composite z-score in assay [1] is 1.06; in [3], 0.335; in assay [4], 1.48; in assay [5], 0.779; in assay [6], 0.186; in assay [7], -0.226. The composite z-score is -0.461 in assay [8]; 1.43 in assay [9]; 1.28 in [10]; 0.912 with Albumin (Bos taurus); 0.754 in assay [12]; 0.294 in [13]. The composite z-score in [14] is 0.55; in assay [15] it was 2.97; in assay [16] it was 0.204; in the assay on Sam68 (KHDRBS1), 1.3; in [17], -0.0573; in [18] it was 1.14. Moreover, the z-score in assay [2] was -2.31. Moreover, the composite Z-score in assay [11] is 0.475 (inactive).

With `COCCOC(=O)N1C(=O)[C@@]2(c3cc(C#CC4(O)CCCCCC4)ccc31)[C@H](C(=O)N1CCc3cc(OC)c(OC)cc3C1)[C@H]1C(=O)O[C@H](c3ccccc3)[C@H](c3ccccc3)N1[C@@H]2c1ccc(O)cc1`, the composite z-score is 1.02 in assay [1]; 0.729 in assay [3]; 0.621 in [4]; -0.394 in [5]; -0.0512 in [6]; 0.191 in assay [7]. Further, the composite z-score in [8] was -0.411; in assay [9], 1.12; in [10], 1.17; with Albumin (Bos taurus), 0.609; in [12], 0.163; in [13], 0.0012. For the same compound, the composite z-score in assay [14] is 0.638; in [15] it was 1.58; in [16], 0.773; with Sam68 (KHDRBS1) it was 1.29; in assay [17] it was 0.34; in assay [18] it was 1.16. The z-score in assay [2] was -1.01. In addition, in assay [11], the composite Z-score was 0.413 (inactive).

Regarding `CC(C)=CCN(C(=O)C#Cc1ccccc1)[C@H](CO)c1ccccc1`, the composite z-score is 1.16 in [1]; 0.379 in assay [3]; -0.557 in [4]; -0.56 in [5]; -0.0346 in assay [6]; -0.16 in assay [7]. Besides, the composite z-score in assay [8] is -0.302; in [9], 0.58; in [10], 0.14; with Albumin (Bos taurus) it was -0.105; in assay [12], 0.0259; in assay [13], -0.0883. For the same compound, the composite z-score was -0.0216 in assay [14]; 0.506 in [15]; 0.0602 in assay [16]; 0.798 in the assay with Sam68 (KHDRBS1); 0.902 in [17]; 0.101 in [18]. The compound further had a z-score in assay [2] of -4.92. In addition, the composite Z-score in assay [11] is -0.0102 (inactive).
